From PubChem BioAssay (EPA / NIEHS)
Inconclusive results are not listed. Activity calls are given as the source filed them. How the source made its calls: active means hit-call score of the fitted dose curve at least 0.9, where 1 is the maximum; inconclusive means response in the unintended direction; inactive means score below 0.9.

Legend:
[1] = target: human MAP Kinase-Activated Protein Kinase 2 (MAPKAPK2), MAPKAPK2 (gene 9261) (UniProt P49137); test: NVS_ENZ_hMAPKAPK2: NovaScreen (NVS) Enzymatic Assay for human MAP Kinase-Activated Protein Kinase 2 (MAPKAPK2) (AID 2283178)
Method in brief: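 Cell-free recombinant human MAPKAPK2 activity measured by fluorescence with electrophoretic mobility shift separation of substrate and product, 1 hr after dosing. Loss of signal versus DMSO; primary screen at 25 uM, concentration-response up to 50 uM.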

[2] = target: human Matrix Metalloproteinase-2 (MMP2), MMP2 (gene 4313) (UniProt P08253); test: NVS_ENZ_hMMP2: NovaScreen (NVS) Enzymatic Assay for human Matrix Metalloproteinase-2 (MMP2) (AID 2283184)
Method in brief: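 Cell-free recombinant MMP2 activity with a fluorescent substrate, read 1 h after dosing. Primary screen in duplicate at 25 uM; actives then run in concentration series; loss of signal fitted versus DMSO.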

[3] = target: sheep Cyclooxygenase-2 (Cox2), PTGS2 (gene 443460) (UniProt P79208); test: NVS_ENZ_oCOX2: NovaScreen (NVS) Enzymatic Assay for sheep Cyclooxygenase-2 (Cox2) (AID 2283231)
Method in brief: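 Colorimetric absorbance read-out of COX activity, taken 0.66 hour post-dosing, using native protein from sheep placenta. Single-concentration duplicate screen (25 uM), then singleton concentration-response up to 50 uM for actives.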

[4] = target: human Vascular Endothelial Growth Factor Receptor 1 (VEGFR1), FLT1 (gene 2321) (UniProt P17948); test: NVS_ENZ_hVEGFR1: NovaScreen (NVS) Enzymatic Assay for human Vascular Endothelial Growth Factor Receptor 1 (VEGFR1) (AID 2283226)
Method in brief: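 Cell-free assay of recombinant human VEGFR1 kinase with substrate, measured 1 h after dosing; fluorescence with electrophoretic mobility-shift separation of substrate and product, referenced to DMSO; primary screen at 25 uM in duplicate, actives then run in concentration series.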

[5] = target: rat Constitutive Nitric Oxide Synthase (CNOS), Nos1 (gene 24598) (UniProt P29476); test: NVS_ENZ_rCNOS: NovaScreen (NVS) Enzymatic Assay for rat Constitutive Nitric Oxide Synthase (CNOS) (AID 2283236)
Method in brief: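 Enzyme activity in rat brain membrane preparation, read 1 h after dosing by filter-based radiometric scintillation counting. Primary screen in duplicate at 25 uM; actives (e.g., ≥30% inhibition) then run in concentration-response up to 50 uM.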

[6] = target: guinea pig Leukotriene D4 Receptor (LTD4), CYSLTR1 (gene 100135514) (UniProt Q2NNR5); test: NVS_GPCR_gLTD4: NovaScreen (NVS) G Protein-Coupled Receptor Assay for guinea pig Leukotriene D4 Receptor (LTD4) (AID 2283248)
Method in brief: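 Radioligand displacement on guinea pig lung membranes, 1 h incubation, filtration and scintillation counting; DMSO as negative control. Duplicate 25 uM primary screen, then singleton concentration-response up to 50 uM.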

Chain of sheep Cyclooxygenase-2 (Cox2), PTGS2 (gene 443460) (P79208 whole entry, looked up): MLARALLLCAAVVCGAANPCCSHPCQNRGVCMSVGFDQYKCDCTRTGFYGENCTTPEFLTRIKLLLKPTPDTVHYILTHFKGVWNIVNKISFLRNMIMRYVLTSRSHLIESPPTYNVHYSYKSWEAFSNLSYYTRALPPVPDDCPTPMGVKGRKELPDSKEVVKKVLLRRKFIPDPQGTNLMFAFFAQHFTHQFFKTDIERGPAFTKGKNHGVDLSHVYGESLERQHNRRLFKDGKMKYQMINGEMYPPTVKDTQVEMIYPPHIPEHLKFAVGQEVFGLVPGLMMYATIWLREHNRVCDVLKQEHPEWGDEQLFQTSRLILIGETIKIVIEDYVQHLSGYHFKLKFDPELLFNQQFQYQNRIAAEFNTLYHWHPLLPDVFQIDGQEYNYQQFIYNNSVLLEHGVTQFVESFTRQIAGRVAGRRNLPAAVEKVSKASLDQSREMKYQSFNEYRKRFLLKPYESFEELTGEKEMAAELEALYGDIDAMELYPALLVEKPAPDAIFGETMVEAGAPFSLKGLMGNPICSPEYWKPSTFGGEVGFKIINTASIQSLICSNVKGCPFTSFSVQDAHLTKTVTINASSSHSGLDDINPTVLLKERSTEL
Chain of human Vascular Endothelial Growth Factor Receptor 1 (VEGFR1), FLT1 (gene 2321) (P17948 whole entry, looked up): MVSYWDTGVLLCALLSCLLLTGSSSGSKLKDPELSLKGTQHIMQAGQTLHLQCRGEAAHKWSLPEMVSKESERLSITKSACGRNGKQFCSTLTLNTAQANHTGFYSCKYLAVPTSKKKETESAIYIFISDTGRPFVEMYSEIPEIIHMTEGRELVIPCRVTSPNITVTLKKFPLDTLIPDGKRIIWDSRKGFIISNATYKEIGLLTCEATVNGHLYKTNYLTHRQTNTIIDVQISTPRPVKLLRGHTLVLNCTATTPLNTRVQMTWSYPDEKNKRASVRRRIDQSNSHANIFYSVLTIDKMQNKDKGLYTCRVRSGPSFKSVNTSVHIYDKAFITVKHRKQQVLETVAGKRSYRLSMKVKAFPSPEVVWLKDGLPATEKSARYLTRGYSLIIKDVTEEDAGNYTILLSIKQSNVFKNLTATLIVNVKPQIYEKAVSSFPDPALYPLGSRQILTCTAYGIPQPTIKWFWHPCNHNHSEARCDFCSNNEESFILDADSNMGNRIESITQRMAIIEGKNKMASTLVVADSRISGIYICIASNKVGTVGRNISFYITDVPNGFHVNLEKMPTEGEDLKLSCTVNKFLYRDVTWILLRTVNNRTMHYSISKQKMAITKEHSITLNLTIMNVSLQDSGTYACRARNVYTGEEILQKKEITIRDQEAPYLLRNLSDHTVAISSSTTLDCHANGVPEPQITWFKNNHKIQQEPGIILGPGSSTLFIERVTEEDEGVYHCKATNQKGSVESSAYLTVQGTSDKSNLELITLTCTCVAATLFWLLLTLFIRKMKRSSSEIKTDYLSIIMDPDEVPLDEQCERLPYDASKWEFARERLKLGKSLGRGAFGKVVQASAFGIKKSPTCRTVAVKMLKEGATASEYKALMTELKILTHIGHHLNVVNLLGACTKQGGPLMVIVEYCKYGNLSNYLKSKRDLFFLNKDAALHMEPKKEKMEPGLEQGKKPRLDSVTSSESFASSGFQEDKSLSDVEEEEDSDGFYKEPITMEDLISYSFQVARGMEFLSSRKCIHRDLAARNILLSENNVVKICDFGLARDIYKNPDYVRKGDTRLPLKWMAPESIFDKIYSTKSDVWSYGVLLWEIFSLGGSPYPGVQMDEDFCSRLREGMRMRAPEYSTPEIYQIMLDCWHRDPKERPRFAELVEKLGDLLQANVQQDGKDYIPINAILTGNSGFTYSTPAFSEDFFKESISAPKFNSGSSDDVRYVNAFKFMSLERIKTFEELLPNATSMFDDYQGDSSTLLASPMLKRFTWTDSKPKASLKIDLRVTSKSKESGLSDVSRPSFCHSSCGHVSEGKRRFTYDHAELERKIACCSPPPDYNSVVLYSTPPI
Chain of rat Constitutive Nitric Oxide Synthase (CNOS), Nos1 (gene 24598) (P29476 whole entry, looked up): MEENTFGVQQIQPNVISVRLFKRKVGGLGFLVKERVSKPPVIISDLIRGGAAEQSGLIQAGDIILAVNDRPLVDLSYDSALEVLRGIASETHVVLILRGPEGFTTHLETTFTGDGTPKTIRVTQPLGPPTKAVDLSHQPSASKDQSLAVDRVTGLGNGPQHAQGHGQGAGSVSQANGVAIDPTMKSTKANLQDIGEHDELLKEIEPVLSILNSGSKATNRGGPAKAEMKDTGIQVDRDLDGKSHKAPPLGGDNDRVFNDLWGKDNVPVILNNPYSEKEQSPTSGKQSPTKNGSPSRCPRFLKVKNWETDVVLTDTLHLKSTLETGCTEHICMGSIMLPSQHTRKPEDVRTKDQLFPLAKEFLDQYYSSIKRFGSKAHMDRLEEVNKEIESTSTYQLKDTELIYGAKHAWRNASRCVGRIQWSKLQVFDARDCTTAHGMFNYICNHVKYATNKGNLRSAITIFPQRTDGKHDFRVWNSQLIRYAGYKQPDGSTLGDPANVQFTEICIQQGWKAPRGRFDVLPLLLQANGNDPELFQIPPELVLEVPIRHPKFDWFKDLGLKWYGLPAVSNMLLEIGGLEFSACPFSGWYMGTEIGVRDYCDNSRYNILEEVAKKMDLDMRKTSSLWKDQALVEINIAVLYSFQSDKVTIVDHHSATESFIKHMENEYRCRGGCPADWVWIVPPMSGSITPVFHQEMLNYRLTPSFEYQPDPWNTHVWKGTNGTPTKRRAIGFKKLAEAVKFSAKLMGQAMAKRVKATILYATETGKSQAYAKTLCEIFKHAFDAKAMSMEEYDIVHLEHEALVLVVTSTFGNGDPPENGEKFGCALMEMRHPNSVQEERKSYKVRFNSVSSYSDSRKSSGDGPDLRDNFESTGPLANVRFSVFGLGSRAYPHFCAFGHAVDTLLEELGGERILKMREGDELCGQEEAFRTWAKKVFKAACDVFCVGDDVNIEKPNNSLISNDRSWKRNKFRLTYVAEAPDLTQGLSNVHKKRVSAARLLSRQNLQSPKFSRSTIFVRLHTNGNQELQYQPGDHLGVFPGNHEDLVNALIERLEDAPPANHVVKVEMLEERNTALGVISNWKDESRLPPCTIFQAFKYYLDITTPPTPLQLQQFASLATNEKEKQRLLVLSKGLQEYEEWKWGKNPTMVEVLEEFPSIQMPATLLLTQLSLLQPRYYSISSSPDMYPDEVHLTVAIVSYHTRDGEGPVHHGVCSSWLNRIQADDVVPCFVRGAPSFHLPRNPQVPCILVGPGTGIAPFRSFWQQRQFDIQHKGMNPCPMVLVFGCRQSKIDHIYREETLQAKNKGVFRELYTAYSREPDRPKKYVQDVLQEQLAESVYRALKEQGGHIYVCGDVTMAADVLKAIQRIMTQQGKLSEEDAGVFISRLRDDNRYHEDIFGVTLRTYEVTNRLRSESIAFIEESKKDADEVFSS
Chain of guinea pig Leukotriene D4 Receptor (LTD4), CYSLTR1 (gene 100135514) (Q2NNR5 whole entry, looked up): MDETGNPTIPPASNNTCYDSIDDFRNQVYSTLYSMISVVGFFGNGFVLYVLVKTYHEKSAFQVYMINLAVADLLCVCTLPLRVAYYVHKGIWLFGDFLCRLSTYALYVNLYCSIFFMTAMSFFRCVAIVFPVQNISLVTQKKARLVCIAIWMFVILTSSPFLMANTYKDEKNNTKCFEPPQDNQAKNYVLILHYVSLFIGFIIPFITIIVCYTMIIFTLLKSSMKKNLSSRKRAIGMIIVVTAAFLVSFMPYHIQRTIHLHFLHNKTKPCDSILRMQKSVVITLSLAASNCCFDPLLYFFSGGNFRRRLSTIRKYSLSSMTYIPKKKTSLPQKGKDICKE
Chain of human MAP Kinase-Activated Protein Kinase 2 (MAPKAPK2), MAPKAPK2 (gene 9261) (P49137 whole entry, looked up): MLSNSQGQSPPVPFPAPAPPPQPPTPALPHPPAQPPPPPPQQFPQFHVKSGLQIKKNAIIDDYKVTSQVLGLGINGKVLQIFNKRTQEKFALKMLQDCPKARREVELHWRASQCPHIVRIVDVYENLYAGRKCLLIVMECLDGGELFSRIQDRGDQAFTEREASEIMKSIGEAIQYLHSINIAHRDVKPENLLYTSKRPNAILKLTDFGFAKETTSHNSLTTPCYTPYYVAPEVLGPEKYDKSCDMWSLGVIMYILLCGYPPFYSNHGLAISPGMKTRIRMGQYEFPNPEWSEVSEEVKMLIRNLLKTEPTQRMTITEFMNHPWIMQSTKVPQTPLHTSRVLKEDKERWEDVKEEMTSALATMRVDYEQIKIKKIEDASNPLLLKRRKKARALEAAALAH
Chain of human Matrix Metalloproteinase-2 (MMP2), MMP2 (gene 4313) (P08253 whole entry, looked up): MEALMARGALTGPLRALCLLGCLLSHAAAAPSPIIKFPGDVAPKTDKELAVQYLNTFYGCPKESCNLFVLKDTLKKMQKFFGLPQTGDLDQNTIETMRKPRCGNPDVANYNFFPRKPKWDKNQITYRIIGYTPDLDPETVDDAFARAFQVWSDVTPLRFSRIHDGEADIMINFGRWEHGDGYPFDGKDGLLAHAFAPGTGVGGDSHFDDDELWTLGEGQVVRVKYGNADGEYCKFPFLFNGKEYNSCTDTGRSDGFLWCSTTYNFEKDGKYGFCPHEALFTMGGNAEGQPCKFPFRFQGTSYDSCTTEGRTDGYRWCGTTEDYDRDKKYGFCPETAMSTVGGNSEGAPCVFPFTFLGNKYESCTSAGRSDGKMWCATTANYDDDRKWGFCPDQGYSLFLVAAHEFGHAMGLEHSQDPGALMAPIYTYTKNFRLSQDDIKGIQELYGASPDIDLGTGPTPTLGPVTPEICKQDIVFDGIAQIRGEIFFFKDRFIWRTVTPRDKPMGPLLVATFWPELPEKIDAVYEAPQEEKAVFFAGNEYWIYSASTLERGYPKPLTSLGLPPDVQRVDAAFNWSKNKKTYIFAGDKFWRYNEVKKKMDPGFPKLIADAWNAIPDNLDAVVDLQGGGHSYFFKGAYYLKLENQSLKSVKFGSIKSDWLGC

Nc1ccc(C(=O)O)cc1
outcome [1]: inactive

CCN1CN(CC)CN(CC)C1
outcome [2]: inactive | outcome [3]: inactive

Nc1cccc(N)n1
outcome [4]: inactive

C=C(C)C1CC=C(C)CC1 (configuration not stated)
AC50 [3]: 19.3 µM (active)

Cc1ccc([N+](=O)[O-])cc1N
AC50 [5]: 7.96 µM (active)

CN1CCN(C)CC1
outcome [6]: inactive
